The structures appear in SMILES notation. Calls of active or inactive are those of the source. Unless noted, no rule for the calls is given here.

This note sets out measurements from PubChem BioAssay.

A short description of test [1]: compounds altering circadian rhythm period length – cell-based, LOPAC library, luminescence reporter (AID 2774).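 Also: values are relative to mean of DMSO wells on each plate.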 The following applies: circadian reporter cells, at 7 µM, actives lie on both sides.
The subject of test [2] is Hepatitis C virus NS3 helicase. Kind of test: blockers of NS3h binding to ssDNA – biochemical, fluorescence polarization, LOPAC1280 library, primary screen (AID 687035; in the data active = inhibition above about 37%). Conditions: Purified HCV NS3 helicase, Cy5-dT15 ssDNA binding fluorescence polarization; stronger effect = higher value; concentration not given here. In general terms: In fluorescence polarisation assays a small probe gives low polarisation when free and higher when bound to something large.

Test [3] is described as follows: compounds altering Cy5-DNA-NS3h complex signal – biochemical, LOPAC1280, artefact control for HCV NS3 helicase inhibitor project (AID 687037). Conditions: Cy5-DNA-NS3h complex fluorescence interference counterscreen. A general note: A counterscreen serves to expose hits that act by an unwanted route or on another target.
The nature of test [4]: viability loss with induced miR-34 in A549 – imaging, A549 dox-inducible miR-34, nuclei and caspase counts, primary screen (AID 1347080;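 active = compounds whose cell count with miR-34 switched on is under 0.7 times the count with it off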). Conditions: A549 miR-34 inducible, Hoechst nuclei count, 48 h.
Test [5] can be described thus: blockers of cellular phospholipid synthesis – cell-based, LOPAC library, screen 4, primary screen (AID 1347384). Conditions: animal cells, phospholipid biosynthesis inhibition screen; at 10 µM.
Test [6] is described as follows: galactose survival enhancers in mitochondrial complex I cybrids – cell-based, galactose medium, ATP luminescence, primary screen (AID 1645843;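 active = z-score of at least 1.8 in each of two replicates, scored against plate mean and spread of sample wells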;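 also: positive z means more ATP and so rescue of galactose-driven cybrid death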). The following applies: complex I mutant cybrid cells, 72 h, stronger effect = higher value.
[7] abbreviates: stronger effect = lower value, cell number ratio, induced over uninduced.
Setting [8] is: measured here: relative caspase fold change +Dox/-Dox.
Where [9] appears, read: measured here: total cells with miR-34 induction, stronger effect = lower value.
Where [10] appears, read: measured here: total cells without miR-34 induction.

Broadly, the inhibition is the relative decrease from the control value, in per cent. Regarding `O=[N+]([O-])c1ccc(CSc2ncnc3c2ncn3[C@@H]2O[C@H](CO)[C@H](O)C2O)cc1` (stereo partly specified), the period change in test [1] is -0.085 h (inactive). Moreover, the inhibition in test [2] was -4% (inactive). The fluorescence ratio (interference) in test [3] was 0.9 (inactive). In addition, the fold change in test [4] (setting [7]) is 1.12 (inactive); in test [4] (setting [8]), 0.942. Further, the cell count in test [4] (setting [9]) stood at 10500; in test [4] (setting [10]) it was 9340. The result in test [5] was inactive. In test [6], the z-score was 1.67 (inactive).
Take `Cc1cc(NC(=O)Nc2ccc3c(ccn3C)c2)sn1`: in test [1], the period change is -0.055 h (inactive). For the same molecule, the inhibition in test [2] was -1% (inactive). For the same molecule, the fluorescence ratio (interference) in test [3] is 0.9 (inactive). Moreover, the fold change in test [4] (setting [7]) was 1.07 (inactive); in test [4] (setting [8]), 1.78. Further, the cell count was 9080 in test [4] (setting [9]) and 8470 in test [4] (setting [10]). In addition, the molecule was classed as inactive in test [5]. The z-score in test [6] was 0.19 (inactive).
With `Nc1nc2c(nc(Br)n2C2OC3COP(=O)(O)O[C@@H]3C2O)c(=O)[nH]1` (stereo partly specified), the period change in test [1] is -0.01 h (inactive). The inhibition in test [2] was -2% (inactive). Moreover, the fluorescence ratio (interference) in test [3] is 1 (inactive). The fold change is 1.05 (inactive) in test [4] (setting [7]) and 1.74 in test [4] (setting [8]). Further, the cell count in test [4] (setting [9]) is 10000; in test [4] (setting [10]), 9530. In test [5], the molecule was called inactive. The z-score in test [6] is 0.555 (inactive).
In the case of `CN(C)C(N)=NCCC[C@H](N)C(=O)O`, the period change in test [1] was -0.14 h (inactive). Further, in test [2], the inhibition is -2% (inactive). The fluorescence ratio (interference) in test [3] is 1 (inactive). In addition, the fold change in test [4] (setting [7]) is 0.963 (inactive); in test [4] (setting [8]), 1.27. Besides, the cell count in test [4] (setting [9]) worked out at 9830; in test [4] (setting [10]), 10200. In test [5], the call was inactive. The z-score in test [6] was 0.265 (inactive).
Turning to `COC(=O)C(C)(N)Cc1ccc(O)cc1` (stereo unspecified), the period change in test [1] is -0.015 h (inactive). Besides, the inhibition in test [2] is -3% (inactive). The fluorescence ratio (interference) in test [3] was 1 (inactive). Also, the values for the fold change in test [4] (setting [7]) and in test [4] (setting [8]) were 1.04 (inactive) and 1.45, respectively. Also, the results for the cell count in test [4] (setting [9]) and in test [4] (setting [10]) were 10900 and 10400, respectively. For the same molecule, the result in test [5] was inactive. The z-score in test [6] was 0.39 (inactive).
Take `CN1CCCC1CCOC(C)(c1ccccc1)c1ccc(Cl)cc1` (stereo unspecified): the period change in test [1] was 0.12 h (inactive). For the same molecule, the inhibition in test [2] was -3% (inactive). In addition, the fluorescence ratio (interference) in test [3] was 1 (inactive). Besides, the fold change in test [4] (setting [7]) was 1.24 (inactive); in test [4] (setting [8]), 1.31. Further, the cell count in test [4] (setting [9]) stood at 4130; in test [4] (setting [10]), 3330. Moreover, the call in test [5] was inactive. In addition, in test [6], the z-score was -1.51 (inactive).
For the molecule `O=c1[nH]c2cc(Cl)ccc2c(O)c1-c1ccc(Oc2ccccc2)cc1`, the period change in test [1] is -0.015 h (inactive). The inhibition in test [2] is -2% (inactive). In addition, in test [3], the fluorescence ratio (interference) was 1 (inactive). Also, the fold change in test [4] (setting [7]) is 1.06 (inactive); in test [4] (setting [8]), 0.974. For the same molecule, the results for the cell count in test [4] (setting [9]) and in test [4] (setting [10]) were 10400 and 9850, respectively. Further, the molecule was called inactive in test [5]. Further, in test [6], the z-score is 0.965 (inactive).
In the case of `Cc1nc(N=Nc2ccc(S(=O)(=O)O)cc2S(=O)(=O)O)c(COP(=O)(O)O)c(C=O)c1O`, the period change in test [1] was 0.055 h (inactive). In test [2], the inhibition is 0% (inactive). In addition, in test [3], the fluorescence ratio (interference) is 1 (inactive). The values for the fold change in test [4] (setting [7]) and in test [4] (setting [8]) were 0.994 (inactive) and 1.49, respectively. Also, the values for the cell count in test [4] (setting [9]) and in test [4] (setting [10]) were 9390 and 9440, respectively. Moreover, in test [5], the result was inactive. Further, the z-score in test [6] is 0.795 (inactive).
Take `Cn1c(=O)c2[nH]c(-c3ccc(S(=O)(=O)O)cc3)nc2n(C)c1=O`: in test [1], the period change is -0.005 h (inactive). Moreover, the inhibition in test [2] was 0% (inactive). Further, in test [3], the fluorescence ratio (interference) is 1 (inactive). Further, the fold change in test [4] (setting [7]) is 1.01 (inactive); in test [4] (setting [8]), 2.24. The cell count is 10100 in test [4] (setting [9]) and 10000 in test [4] (setting [10]). The call in test [5] was inactive. In addition, the z-score in test [6] is -0.23 (inactive).
For the molecule `Cn1c(=O)c2[nH]c(-c3ccccc3)nc2n(C)c1=O`, the period change in test [1] is 0.09 h (inactive). Moreover, the inhibition in test [2] is -3% (inactive). Moreover, the fluorescence ratio (interference) in test [3] is 1 (inactive). For the same molecule, the fold change in test [4] (setting [7]) is 1.06 (inactive); in test [4] (setting [8]) it was 3.05. For the same molecule, the figures for the cell count in test [4] (setting [9]) and in test [4] (setting [10]) were 10000 and 9510, respectively. The molecule was called inactive in test [5]. Also, in test [6], the z-score was 1.04 (inactive).
Regarding `CCCN(CCc1ccccc1)C1CCc2c(O)cccc2C1` (stereo unspecified), in test [1], the period change was 0.095 h (inactive). For the same molecule, the inhibition in test [2] was -4% (inactive). Besides, the fluorescence ratio (interference) in test [3] was 1 (inactive). The figures for the fold change in test [4] (setting [7]) and in test [4] (setting [8]) were 0.964 (inactive) and 1.22, respectively. For the same molecule, the cell count is 5860 in test [4] (setting [9]) and 6070 in test [4] (setting [10]). Besides, the result in test [5] was inactive. In addition, the z-score in test [6] is -1.21 (inactive).
`Nc1nc(Nc2ccccc2)nc2c1ncn2[C@@H]1O[C@H](CO)[C@H](O)C1O` (stereo partly specified): the period change in test [1] was -0.07 h (inactive). The inhibition in test [2] was -4% (inactive). In test [3], the fluorescence ratio (interference) was 1 (inactive). Besides, the results for the fold change in test [4] (setting [7]) and in test [4] (setting [8]) were 0.974 (inactive) and 1.23, respectively. For the same molecule, the cell count in test [4] (setting [9]) came to 9660; in test [4] (setting [10]) it was 9910. The call in test [5] was inactive. Further, the z-score in test [6] is 0.02 (inactive).
Take `C[C@H]1CC2C3CCC4=CC(=O)C=C[C@]4(C)[C@@]3(Cl)[C@@H](O)C[C@]2(C)[C@@]1(O)C(=O)CO` (stereo partly specified): in test [1], the period change was -0.07 h (inactive). For the same molecule, the inhibition in test [2] was -3% (inactive). Moreover, the fluorescence ratio (interference) in test [3] is 1 (inactive). The values for the fold change in test [4] (setting [7]) and in test [4] (setting [8]) were 0.918 (inactive) and 1.96, respectively. The cell count in test [4] (setting [9]) is 7200; in test [4] (setting [10]), 7840. For the same molecule, in test [5], the molecule was classed as inactive. Further, the z-score in test [6] was 1.25 (inactive).
Regarding `O=C(O)/C(=C/c1c(C(=O)O)[nH]c2cc(Cl)cc(Cl)c12)c1ccccc1`, the period change in test [1] is 0.21 h (inactive). The inhibition in test [2] was 0% (inactive). In test [3], the fluorescence ratio (interference) is 1 (inactive). In addition, the fold change in test [4] (setting [7]) is 1.07 (inactive); in test [4] (setting [8]), 0.725. Moreover, the cell count in test [4] (setting [9]) amounted to 9940; in test [4] (setting [10]), 9320. In test [5], the molecule was called inactive. Moreover, the z-score in test [6] is 1.03 (inactive).
Regarding `COc1cccc(OC)c1OCCNCC1CSc2ccccc2O1` (stereo unspecified), the period change in test [1] was 0.065 h (inactive). In addition, in test [2], the inhibition was 0% (inactive). For the same molecule, in test [3], the fluorescence ratio (interference) was 1 (inactive). The results for the fold change in test [4] (setting [7]) and in test [4] (setting [8]) were 1.03 (inactive) and 1.19, respectively. Besides, the cell count in test [4] (setting [9]) came out at 7530; in test [4] (setting [10]), 7340. In addition, the result in test [5] was inactive. Also, the z-score in test [6] was -1.31 (inactive).
For the molecule `Cc1nc(N=Nc2ccc(C(=O)O)cc2)c(COP(=O)(O)O)c(C=O)c1O`, in test [1], the period change was -0.16 h (inactive). Further, in test [2], the inhibition is 43% (active). Moreover, the fluorescence ratio (interference) in test [3] was 1 (inactive). Also, the fold change in test [4] (setting [7]) is 1.04 (inactive); in test [4] (setting [8]), 0.656. Besides, the cell count in test [4] (setting [9]) came out at 10100; in test [4] (setting [10]) it was 9680. The molecule was classed as inactive in test [5]. In test [6], the z-score was 0.49 (inactive).
In the case of `O=C(O)/C=C/c1cnc[nH]1`, the period change in test [1] is -0.135 h (inactive). In test [2], the inhibition is -2% (inactive). Also, in test [3], the fluorescence ratio (interference) is 1 (inactive). The values for the fold change in test [4] (setting [7]) and in test [4] (setting [8]) were 1.01 (inactive) and 2.13, respectively. The cell count in test [4] (setting [9]) was 10700; in test [4] (setting [10]), 10600. In addition, the outcome in test [5] was inactive. In test [6], the z-score is 0.495 (inactive).
Take `CC(C)C[C@H](NC(=O)[C@H](O)[C@H](N)Cc1ccccc1)C(=O)O`: the period change in test [1] is -0.01 h (inactive). Moreover, in test [2], the inhibition was -2% (inactive). The fluorescence ratio (interference) in test [3] is 1 (inactive). Further, the fold change in test [4] (setting [7]) is 1.02 (inactive); in test [4] (setting [8]) it was 0.988. Moreover, the cell count in test [4] (setting [9]) was 10100; in test [4] (setting [10]), 9920. Besides, the molecule was called inactive in test [5]. For the same molecule, in test [6], the z-score is 0.245 (inactive).
`Cc1cccc(C)c1OCC(N)C(C)C` (stereo unspecified): in test [1], the period change was -0.08 h (inactive). The inhibition in test [2] is -3% (inactive). In test [3], the fluorescence ratio (interference) is 1 (inactive). Further, the results for the fold change in test [4] (setting [7]) and in test [4] (setting [8]) were 1.09 (inactive) and 0.766, respectively. For the same molecule, the cell count came out at 11200 in test [4] (setting [9]) and 10300 in test [4] (setting [10]). In addition, in test [5], the call was inactive. For the same molecule, the z-score in test [6] is -0.425 (inactive).
